HCV inh: qHTS Assay for Inhibitors of Hepatitis C Virus (HCV); Huh7.5.1 HCVcc-Cre infection, luciferase reporter, 44 h; Potency, µM (top dose mostly 41.8 µM), actives largely listed as inhibitors; hit rate 3.4% among 340,000; AID 651820, 2012
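Infectious HCV cell culture screen: compound-treated cells (1,000/well, pre-plated 4 h) are infected with HCVcc-Cre at roughly 0.5 moi and grown 44 h. Infection is quantified by luciferase signal after 15 min substrate incubation at room temperature.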
Pf growth 48h: Primary qHTS for delayed death inhibitors of the malarial parasite plastid, 48 hour incubation; P. falciparum luciferase growth in erythrocytes, 48 h; Potency, µM (top dose mostly 28.7 µM), actives largely listed as inhibitors; hit rate 5.9% among 310,000; AID 504832, 2011
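In quantitative HTS format, infected erythrocytes bearing luciferase-reporter parasites were treated for a single generation at 37 C. Luminescence after adding detection reagent served as the growth measure.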
Pf growth 96h: Primary qHTS for delayed death inhibitors of the malarial parasite plastid, 96 hour incubation; P. falciparum luciferase reporter growth, 96 h; Potency, µM (highest dose often 28.7 µM), hits mostly inhibitors; hit rate 6.9% among 320,000; AID 504834, 2011
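Delayed-death screen, second-generation endpoint: infected erythrocytes, 2% hematocrit, 0.05% parasitemia final; 96 hours at 37 C, 5% CO2; luciferase detection reagent; luminescence decrease equals reduced growth.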
AMA1 RON2 block: qHTS for Inhibitors of AMA1-RON; Towards Development of Antimalarial Drug Lead: Primary Screen; Plasmodium falciparum AMA1 (3D7) - RON2 peptide interaction; AlphaScreen AMA1-biotinylated RON2 peptide binding; Potency, µM (highest dose often 58.2 µM), usual class: inhibitors; hit rate 0.2% among 360,000; also: nearly all actives have a fitted effect of over 45% in size
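AMA1 (3D7) with his tag at 25 nM final met compounds first, then biotinylated RON2 peptide at 25 nM; detection used donor plus acceptor beads, 10 µg/mL apiece, read by AlphaScreen after 30 min at room temperature.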
Hits are given with their value; n = inactive; u = inconclusive; x = not tested or not shown; [ ] = dose if it differs, or a comment. Rows were chosen to be rich in hits. Some 11% of all compounds tested hit in one or more screens of this group. Calls follow the shape of the dose curve; as a rule, active = well fitted curve in the direction sought with a large enough effect; inconclusive = small, poorly fitted or top-dose-only effect, or another doubt; inactive = no such curve, though single readings can be large; an effect the other way counts as inactive or inconclusive.

SMILES | HCV inh | Pf growth 48h | Pf growth 96h | AMA1 RON2 block
COC(=O)c1cc(OC)c(OC)cc1NC(=O)c1ccc(C)o1 | u | x | 5.2µM | n
O=C(O)c1cc(-c2ccccc2)nn1CC1CC(c2cccc([N+](=O)[O-])c2)=NO1 (stereo not drawn) | n | x | x | n
CCOC(=O)C1=C(N)Oc2ccc3ccccc3c2C1c1cccnc1 (stereo not drawn) | n | u | 9.3µM | n
Cc1cccc(OCc2nnc(NC(=O)Cc3cccs3)s2)c1 | n | n | n | n
O=C(/C=C/c1ccco1)Nc1nc(-c2ccc(F)c(F)c2)cs1 | 10µM | u | n | n
Cc1cccc(-c2cc(C(=O)Nc3sc(C)c(C)c3C(N)=O)c3ccccc3n2)c1 | n | n | u | n
Cc1cccc(NC(=O)CSc2nc3ccccc3c3nc(CCc4c(C)n[nH]c4C)nn23)c1 | 25µM | 7.4µM | n | n
O=c1ccn([C@@H]2O[C@H](CNCc3ccc(-n4cccn4)cc3)[C@@H](O)[C@H]2O)c(=O)[nH]1 | n | x | x | n
CC(=O)C1=C(C)Nc2ncnn2C1c1cccc(Br)c1 (stereo not drawn) | n | x | u | n
CCOC(=O)CSc1nc2c([nH]c3ccccc32)c(=O)n1C | n | n | n | n
COc1ccc(C2(C)NC(=O)N(CC(=O)Nc3ccc(C)cc3Br)C2=O)cc1OC (stereo not drawn) | n | u | 3.7µM | n
CC(NC(=S)Nc1ccc(S(=O)(=O)N2CCOCC2)cc1)C1CC2CCC1C2 (stereo not drawn) | n | u | u | n[11.6 µM]
NC(=O)c1nsc(C(=O)N(c2ccccc2)C(C(=O)NCC2CCCO2)c2cccs2)c1N (stereo not drawn) | n | n | u | n
CC(=O)NC12CC3CC(C1)CC(C(=O)OCC(=O)Nc1c(F)cccc1F)(C3)C2 | n | u | 6.6µM | n
COCc1ccc(C(=O)NC2CCCc3c2cnn3-c2cc(C)cc(C)c2)s1 (stereo not drawn) | 13µM | u | 7.4µM | n
COc1ccc(Nc2nc3ccccc3n3cnnc23)cc1 | 20µM | n | x | n
COc1cccc(C2c3[nH]c4ccccc4c3C[C@H]3C(=O)N(C4CCN(Cc5ccccc5)CC4)CC(=O)N23)c1 (stereo partly drawn) | u | 4.65µM | 3.7µM | n
COc1ccccc1CNC(=O)c1cc(C2CC2)nc2c1cnn2C(C)C | 1µM | 0.93µM | 0.74µM | n[11.6 µM]
Cc1ccc(-c2csc3ncnc(Sc4nnc(CN5CCCCCC5=O)o4)c23)cc1 | u | 12µM | 15µM | n
CCOc1ccccc1N1CC(C(=O)N(Cc2nnc(-c3ccccc3Cl)o2)C2CC2)CC1=O (stereo not drawn) | n | u | 9.3µM | n
COc1ccccc1Cc1c(-c2ccco2)nc2ccc(Br)cn12 | x | x | x | n
O=[N+]([O-])c1ccc(Cl)c(S(=O)(=O)N2CCCCCC2)c1 | n | n | 10.4µM | n
Cc1ccccc1Nc1nc(N)[nH]c(=O)c1N=O | x | x | x | n
CCCn1c(SC(C)C(=O)NC2CCCC2)n[nH]c1=O (stereo not drawn) | n | n | n | n
O=C(COc1ccccc1)N=C1SC2CS(=O)(=O)CC2N1Cc1ccccc1 (stereo not drawn) | n | u | 13µM | n
SMILES | HCV inh | Pf growth 48h | Pf growth 96h | AMA1 RON2 block
O=C(Nc1ccccc1Cl)c1cc(=O)c2ccccc2o1 | n | n | 12µM | n
Cc1cccc(NC(=O)c2ccc(NS(=O)(=O)c3c(C)noc3C)cc2)c1 | n | n | n | n
COC(=O)c1ccc(C(=O)N2CCCC(C)(C(=O)NS(=O)(=O)C3CC3)C2)cc1 (stereo not drawn) | x | x | x | n
COc1ccc(-c2c(C)nn3c(-c4ccccc4)cc(C)nc23)cc1 | 11µM | n | u | n
O=C1CSC(=S)N1N1C(=O)c2cccc([N+](=O)[O-])c2C1=O | x | n | n | x
O=C(Nc1ccc(NC(=O)C2CC2)cc1)c1cccs1 | n | n | 10µM | n
CCNc1sc(C(=O)c2cccs2)c(N)c1-c1nc2ccccc2s1 | 5µM | u | u | n
O=C(O)C[C@H]1c2ccc(C(F)(F)F)cc2S(=O)(=O)N1C1CCCCC1 | n | x | x | n
Cc1cccc(OCC(=O)Oc2ccc(Cl)cc2)c1 | n | x | x | n
Cc1cc(C)cc(N=Cc2[nH]c3ccc(Br)c(Cl)c3c2O)c1 | n | 1.47µM | u | n[2.32 µM]
CCOC(=O)c1ccccc1NC(=O)c1ccc(N(C)S(C)(=O)=O)cc1 | 10µM | n | n | n
Cc1cc(C)n(S(=O)(=O)c2ccc(Cl)cc2)n1 | n | n | u | n
CCC(=O)N/C(N)=N/c1nc(C)c2cc(C)c(C)cc2n1 | u | 1.7µM | 1.7µM | n
Cc1cc([N+](=O)[O-])ccc1NC(=O)c1cccc(NC(=O)C(C)C)c1 | 11µM | n | n[5.75 µM] | n
O=C(Nc1ccc(C(=O)N2CCOCC2)cc1)c1cnn2c(C(F)F)cc(-c3ccccc3)nc12 | u | u | n | n
COc1ccc(C(=O)c2coc3ccc(O)c(CN4CCCC4)c23)cc1 | n | x | u | n
CCC(=O)N1CCCc2cc(S(=O)(=O)N3CCCc4ccccc43)ccc21 | 10µM | u | n | u
C=CCn1c(N)cc(=O)nc1SC(C)C(=O)Nc1ccc(C(=O)OCC)cc1 (stereo not drawn) | n | 4.1µM | n | n
O=C(N/N=C/c1ccc(-c2ccccc2[N+](=O)[O-])o1)c1cccnc1 | n | n | n | n
O=C(Nc1ccc(-n2nncc2-c2ccco2)cc1)c1cccc(F)c1 | u | n | u | n
Clc1ccc(OCc2nc(-c3ccccn3)no2)c(Br)c1 | u | n | n | n
CC1CC1C(=O)OCC(=O)Nc1ncc(Cl)cc1Cl (stereo not drawn) | n | n | n | n
NNC(=O)c1ccc(S(=O)(=O)N2CCc3ccccc32)cc1 | n | 11.7µM | n | n
CC(=O)c1c(C)[nH]c(C(=O)OCC(=O)Nc2cc(S(=O)(=O)N3CCCC3)ccc2Cl)c1C | 1.4µM | n | n | n
O=C(NC(=S)Nc1ccccc1Br)C1CC1 | n | x | x | n
SMILES | HCV inh | Pf growth 48h | Pf growth 96h | AMA1 RON2 block
CCc1cccc(CC)c1NC(=O)CSc1nc2ccc(N3C(=O)C4C5C=CC(C5)C4C3=O)cc2s1 (stereo not drawn) | 11.2µM | n | x | n
Cc1cc2[nH]c3c4ccccc4nc(C)c3c2cc1C | 13µM | x | x | n
CC(C)CN(C(=O)CN1CCc2ccccc21)c1c(N)n(CC(C)C)c(=O)[nH]c1=O | n | n | n | n
Cc1ccc2nc(/N=C(\N)NC(=O)NC3CCCCC3)nc(C)c2c1 | 11µM | u | u | n
Cn1cccc1/C=N/NC(=O)c1cccs1 | n | n | n | n
Cc1ccc(Cn2ccc(NC(=O)c3cc(-c4ccccc4)on3)n2)cc1 | n | 9.28µM | n | n
COc1ccc(C2/C(=C(/O)c3ccc(Br)cc3)C(=O)C(=O)N2C)cc1OC (stereo not drawn) | n | n | u | n

Assay outcomes deposited in PubChem BioAssay by National Center for Advancing Translational Sciences (NCATS).
